# In the library only some 27% were active in any assay of this set; here they are far more common.
# Cav32 inh: Cav3.2 calcium influx blockers – cell-based, Fluo-4 calcium fluorescence, FDSS, MLSMR library, primary screen; Cav3.2-expressing cells; stronger effect = lower value; B-score at 10 µM; hit rate 4% among 100,000;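 active means single-dose well whose peak fluorescence ratio is a statistical outlier from its plate by either plate-standardised score or position-corrected B-score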
# Target sequence (O95180 whole entry, looked up): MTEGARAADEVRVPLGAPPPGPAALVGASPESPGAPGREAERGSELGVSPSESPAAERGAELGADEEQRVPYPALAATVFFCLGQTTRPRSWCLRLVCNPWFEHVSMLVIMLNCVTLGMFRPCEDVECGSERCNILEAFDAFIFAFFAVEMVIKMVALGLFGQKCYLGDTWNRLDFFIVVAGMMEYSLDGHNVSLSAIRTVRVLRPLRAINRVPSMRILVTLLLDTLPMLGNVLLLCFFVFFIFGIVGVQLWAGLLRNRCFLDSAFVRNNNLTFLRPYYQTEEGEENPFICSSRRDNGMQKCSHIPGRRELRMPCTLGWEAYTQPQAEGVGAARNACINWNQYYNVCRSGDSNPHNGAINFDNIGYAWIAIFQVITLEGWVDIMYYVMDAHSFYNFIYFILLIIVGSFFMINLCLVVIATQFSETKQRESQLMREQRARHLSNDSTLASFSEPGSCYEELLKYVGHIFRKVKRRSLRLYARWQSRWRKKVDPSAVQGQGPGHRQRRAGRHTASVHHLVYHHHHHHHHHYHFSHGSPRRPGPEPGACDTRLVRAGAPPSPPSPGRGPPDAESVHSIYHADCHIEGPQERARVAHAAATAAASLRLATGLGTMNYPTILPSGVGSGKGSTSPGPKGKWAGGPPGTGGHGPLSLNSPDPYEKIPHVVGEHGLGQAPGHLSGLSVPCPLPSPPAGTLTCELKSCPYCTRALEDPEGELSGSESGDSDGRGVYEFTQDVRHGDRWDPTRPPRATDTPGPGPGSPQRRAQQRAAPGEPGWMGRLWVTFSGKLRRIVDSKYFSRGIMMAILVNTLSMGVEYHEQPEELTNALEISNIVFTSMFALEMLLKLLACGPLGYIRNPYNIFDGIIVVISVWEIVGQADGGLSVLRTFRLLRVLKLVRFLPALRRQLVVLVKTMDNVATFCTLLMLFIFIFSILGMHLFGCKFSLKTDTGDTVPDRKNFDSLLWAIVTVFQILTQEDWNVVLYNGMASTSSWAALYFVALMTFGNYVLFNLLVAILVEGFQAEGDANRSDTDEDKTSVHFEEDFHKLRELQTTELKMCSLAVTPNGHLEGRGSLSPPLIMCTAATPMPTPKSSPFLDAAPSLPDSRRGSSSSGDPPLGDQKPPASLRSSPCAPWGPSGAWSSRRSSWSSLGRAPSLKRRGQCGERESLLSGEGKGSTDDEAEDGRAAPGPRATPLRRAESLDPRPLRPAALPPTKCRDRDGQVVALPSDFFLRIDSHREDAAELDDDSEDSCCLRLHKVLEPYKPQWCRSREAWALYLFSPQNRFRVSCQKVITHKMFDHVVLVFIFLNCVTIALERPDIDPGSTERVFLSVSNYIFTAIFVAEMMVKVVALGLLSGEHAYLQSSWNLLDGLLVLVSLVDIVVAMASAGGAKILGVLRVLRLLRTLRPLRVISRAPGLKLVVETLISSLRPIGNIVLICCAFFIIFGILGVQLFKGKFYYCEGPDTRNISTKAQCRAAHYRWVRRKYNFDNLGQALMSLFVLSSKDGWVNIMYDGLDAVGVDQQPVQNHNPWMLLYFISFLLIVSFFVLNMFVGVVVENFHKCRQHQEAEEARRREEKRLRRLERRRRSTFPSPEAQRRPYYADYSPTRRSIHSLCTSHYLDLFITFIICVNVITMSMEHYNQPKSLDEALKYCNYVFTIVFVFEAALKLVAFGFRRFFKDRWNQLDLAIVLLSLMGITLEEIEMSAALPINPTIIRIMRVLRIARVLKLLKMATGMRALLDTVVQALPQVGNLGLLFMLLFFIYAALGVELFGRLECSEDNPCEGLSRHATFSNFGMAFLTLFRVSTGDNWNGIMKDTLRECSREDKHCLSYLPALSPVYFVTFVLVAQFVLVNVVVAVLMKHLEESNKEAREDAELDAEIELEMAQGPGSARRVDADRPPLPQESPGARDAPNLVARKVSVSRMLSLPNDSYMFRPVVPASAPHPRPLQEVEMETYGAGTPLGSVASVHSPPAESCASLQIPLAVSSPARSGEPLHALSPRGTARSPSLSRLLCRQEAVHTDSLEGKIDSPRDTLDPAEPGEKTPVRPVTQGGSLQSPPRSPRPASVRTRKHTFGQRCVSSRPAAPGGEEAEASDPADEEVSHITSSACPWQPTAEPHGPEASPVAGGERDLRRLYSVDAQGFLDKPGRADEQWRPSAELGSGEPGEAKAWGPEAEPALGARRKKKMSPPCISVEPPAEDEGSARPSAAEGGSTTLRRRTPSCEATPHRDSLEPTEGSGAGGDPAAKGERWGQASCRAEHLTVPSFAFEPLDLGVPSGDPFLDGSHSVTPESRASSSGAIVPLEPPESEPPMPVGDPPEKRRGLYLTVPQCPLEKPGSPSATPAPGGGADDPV
# CYP2C9 inh: blockers of cytochrome P450 2C9 activity – biochemical, luminescence, ADME assay, primary screen | hit rate 20% among 96,000 | P11712 | CYP2C9 Supersomes, luciferin-H conversion | AID 777, 2007 | inhibition, % at 5 µM;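 active means blocking of liver enzyme CYP2C9 beyond about 50% at 5 µM, limit read from the data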
# CYP2C19 activ: human CYP2C19 activators, primary screen, biochemical, luminescence; Cytochrome P450 2C19 (Homo sapiens), P33261; recombinant CYP2C19, luciferin-H EGE luminescence; stronger effect = higher value; 0 = fully inhibited enzyme, 1 = untreated enzyme; activation factor at 5 µM; 96,000 tested, under 10 active;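 active means activation factor of at least 2 at 5 µM in the primary screen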;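 further: 0 = wells with 2.5 mM tranylcypromine and 1 = vehicle-only wells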
# CYP2C9 activ: human CYP2C9 activators, primary screen, biochemical, luminescence. recombinant CYP2C9, luciferin-H conversion; stronger effect = higher value; factor 1 = untreated enzyme, 0 = blocked. activation factor at 5 µM. hit rate 1.4% among 96,000. Cytochrome P450 2C9 (Homo sapiens), P11712;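 active means activation factor of 2 or more for CYP2C9 at a 5 µM dose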;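 further: 0 = sulfaphenazole-blocked wells and 1 = vehicle-only wells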
# CYP2C19 inh: blockers of cytochrome P450 2C19 activity – biochemical, luminescence, ADME assay, primary screen; CYP2C19 Supersomes, luciferin-H EGE luminescence, 30 min; hit rate 21% among 96,000; AID 778, 2007; inhibition, % at 5 µM;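 active means CYP2C19 inhibition above a set limit at 5 µM in the primary screen, cut at about 50% in these data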;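 further: plate controls were negative control wells for no effect and 2.5 mM tranylcypromine positive control for full effect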
# Starred values were filed as active, the others as inactive; nt = not tested or not shown.
SMILES,Cav32 inh,CYP2C9 inh,CYP2C19 activ,CYP2C9 activ,CYP2C19 inh
CN(CC(=O)N1CCCCCC1)S(=O)(=O)c1ccc(Br)s1,0.83,2,0.8,1,21
CCCn1c(N)c(N2CCCCC2)c(=O)n(CC(=O)Nc2ccccc2C)c1=O,0.25,53*,0.6,0.5,38
COc1ccc(NC(=O)C2CSC3c4ccccc4C(=O)N23)cc1 (stereo not given),0.15,60*,0.3,0.4,70*
O=C(Nc1ccncc1)C1COc2ccccc2O1 (stereo not given),-0.033,52*,0,0.5,96*
CC(=O)NCCc1nc2ccccc2[nH]1,-0.067,nt,nt,nt,nt
Cc1cc2c(C)cc(=O)oc2c2c1NCCC2,0.39,-210,0.8,3.1*,16
CCOC(=O)c1c(-c2ccc(C)o2)csc1NC(=O)CSc1nncs1,-1.8,100*,0.1,0,91*
CC1(C)Cc2c(c(-c3ccccc3)[nH]c(=O)c2C#N)CO1,1,-8,0.4,1.1,55*
COc1ccc2c(c1)nc(SCC(=O)c1cccs1)n2C,0.94,24,0.5,0.8,51*
Cc1cccc(-c2noc(CCCC(=O)Nc3cccnc3)n2)c1,nt,12,0.8,0.9,18
COc1ccc(CNc2ccccc2SC)cc1OC,-2.1,49,0.2,0.5,83*
CC1CCCN(c2nc3ccccc3nc2C(C#N)C(=O)OC2CCCCC2)C1 (stereo not given),-2.2,17,1,0.8,3
CCSc1nc(O)c(Cc2ccccc2)c(=O)[nH]1,0.35,-28,1,1.3,2
Cn1c(SCC2CCCCC2)nnc1-c1ccncc1,nt,87*,0,0.1,100*
O=C(COC(=O)Cc1cccs1)Nc1ccc(F)c(F)c1F,0.45,25,0.3,0.8,75*
COc1cc2c(cc1NC(=O)CN1C(=O)NC3(CCc4ccccc43)C1=O)oc1ccccc12 (stereo not given),0.14,38,1,0.6,2
COc1ccc2[nH]c(C)c(CCN(Cc3cccs3)C(=S)Nc3cccc(F)c3)c2c1,-3.8,98*,0.2,0,78*
CN(C)S(=O)(=O)c1ccc(C(=O)OCC(=O)Nc2ccccc2OC(F)F)cc1,-1.3,58*,0.9,0.4,8
Cc1occc1-c1nnc(SCC(=O)c2c[nH]c3ccccc23)n1C,0.45,54*,0,0.5,98*
Nc1nnc(SCCOc2cccc(Br)c2)s1,-2.1,46,0.1,0.5,92*
O=C(O)C(CCCCN1C(=O)c2ccccc2C1=O)N1C(=O)c2ccccc2C1=O (stereo not given),-0.29,35,1,0.7,2
CCc1nnc(NC(=O)CCC(=O)N2CCN(c3ccccn3)CC2)s1,nt,-9,1,1.1,0
CS(=O)(=O)N1CCN(c2ccccc2NC(=O)c2ccc(Cl)cc2)CC1,-0.77,14,1,0.9,4
CCCCN1CCc2c([nH]c3c(C)cccc23)C1=O,-2.2,48,0.5,0.5,46
COc1ccccc1NC(=O)c1[nH]c(C)c(C(C)=O)c1C,0.48,79*,0.5,0.2,47
SMILES,Cav32 inh,CYP2C9 inh,CYP2C19 activ,CYP2C9 activ,CYP2C19 inh
CCOC(=O)C1=C(C)Nc2ccccc2N=C1NC(=O)c1cccc(S(=O)(=O)N(C)C)c1,1.1,93*,0.7,0.1,27
Cc1nc2c(-c3ccccc3)c(C)nn2c(C)c1CCC(=O)N1CCOCC1,1.2,-2,0.9,1,10
COc1ccc(OCC(=O)N2CCN(C(=O)COc3ccc(Br)cc3)CC2)cc1,-0.034,46,0.4,0.5,64*
O=C(CCCc1nc(-c2ccc(Cl)cc2)no1)Nc1cccnc1,0.74,75*,0.5,0.3,52*
C=CCn1c(SCc2c(C(=O)OC)sc(N)c2C(=O)OC)nnc1-c1ccc(Br)cc1,-4.6*,87*,0.3,0.1,72*
COc1ccc(S(=O)(=O)N2CCSC2c2ccc(OC)c(OC)c2)cc1 (stereo not given),-0.98,-96,0.4,2*,63*
Cc1onc(-c2c(Cl)cccc2Cl)c1C(=O)N1CCc2ccccc2C1,nt,73*,0.2,0.3,77*
O=C(CSc1nnc(-c2c[nH]c3ccccc23)o1)N1c2ccccc2CCc2ccccc21,-2,92*,0.2,0.1,79*
O=C(O)CCC(=O)N1CCN(c2cccc(Cl)c2)CC1,0.29,-24,0.9,1.2,6

# Assay outcomes: PubChem, several laboratories
